The target in assay [1] is human Casein Kinase 1-delta (CK1D), CSNK1D (gene 1453) (UniProt P48730). In words: NVS_ENZ_hCK1D: NovaScreen (NVS) Enzymatic Assay for human Casein Kinase 1-delta (CK1D) (AID 2283148). Put shortly:
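Recombinant human CK1-delta, cell-free; fluorescent substrate with electrophoretic mobility-shift separation of product, read 1 h after dosing. Single 25 uM duplicate screen, then concentration-response up to 50 uM; loss of signal vs DMSO.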

Assay [2] concerns the target human Colony Stimulating Factor 1 Receptor (CSF1R), CSF1R (gene 1436) (UniProt P07333). In words: NVS_ENZ_hCSF1R: NovaScreen (NVS) Enzymatic Assay for human Colony Stimulating Factor 1 Receptor (CSF1R) (AID 2283150). The procedure:
NVS_ENZ_hCSF1R is a biochemical, single-readout assay that uses extracted gene-proteins in a cell-free assay. Measurements were taken 1 hour after chemical dosing in a 384-well plate.NVS_ENZ_hCSF1R is one of one assay component(s) measured or calculated from the NVS_ENZ_hCSF1R assay. It is designed to make measurements of enzyme activity, a form of enzyme reporter, as detected with fluorescence intensity signals by Fluorescence and electrophoretic mobility shift technology.Data from the assay component NVS_ENZ_hCSF1R was analyzed into 1 assay endpoint. This assay endpoint, NVS_ENZ_hCSF1R, was analyzed in the positive analysis fitting direction relative to DMSO as the negative control and baseline of activity. Using a type of enzyme reporter, loss-of-signal activity can be used to understand changes in the enzymatic activity as they relate to the gene CSF1R. Furthermore, this assay endpoint can be referred to as a primary readout, because this assay has produced multiple assay endpoints where this one serves a enzymatic activity function. To generalize the intended target to other relatable targets, this assay endpoint is annotated to the kinase intended target family, where the subfamily is receptor tyrosine kinase. […]

In assay [3] the target is human Ephrin type-A Receptor 2 (EphA2), EPHA2 (gene 1969) (UniProt P29317). In words: NVS_ENZ_hEphA2: NovaScreen (NVS) Enzymatic Assay for human Ephrin type-A Receptor 2 (EphA2) (AID 2283155). On the procedure:
NVS_ENZ_hEphA2 is a biochemical, single-readout assay that uses extracted gene-proteins in a cell-free assay. Measurements were taken 1 hour after chemical dosing in a 384-well plate.NVS_ENZ_hEphA2 is one of one assay component(s) measured or calculated from the NVS_ENZ_hEphA2 assay. It is designed to make measurements of enzyme activity, a form of enzyme reporter, as detected with fluorescence intensity signals by Fluorescence and electrophoretic mobility shift technology.Data from the assay component NVS_ENZ_hEphA2 was analyzed into 1 assay endpoint. This assay endpoint, NVS_ENZ_hEphA2, was analyzed in the positive analysis fitting direction relative to DMSO as the negative control and baseline of activity. Using a type of enzyme reporter, loss-of-signal activity can be used to understand changes in the enzymatic activity as they relate to the gene EPHA2. Furthermore, this assay endpoint can be referred to as a primary readout, because this assay has produced multiple assay endpoints where this one serves a enzymatic activity function. To generalize the intended target to other relatable targets, this assay endpoint is annotated to the kinase intended target family, where the subfamily is receptor tyrosine kinase.
Binding assays used specific radioligands (tritiated, iodinated) with non-radioactive competitive displacement ligands in agonist or antagonist protocols (as indicated) and various reference compounds and inhibitors to titrate specific binding to receptors and transporters. Most enzyme assays (CYPs, kinases, phosphatases, proteases, HDACs) used recombinant protein and specific substrates (fluorescence mostly, some colorimetric and radioactive) and inhibitors, followed by a biochemical separation of substrate and product. All assays for the biochemical HTS were initially run in duplicate at a single concentration (10 uM for CYP450 assays and 25 uM for all others). […]

In assay [4] the target is human Ephrin type-A Receptor 1 (EphA1), EPHA1 (gene 2041) (UniProt P21709). Put plainly: NVS_ENZ_hEphA1: NovaScreen (NVS) Enzymatic Assay for human Ephrin type-A Receptor 1 (EphA1) (AID 2283158).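 Note: activity is signal loss versus DMSO meaning EphA1 kinase inhibition.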 Put shortly: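 Biochemical kinase assay run cell-free; 1 h incubation; readout is fluorescence with mobility-shift separation of product. Concentration-response up to 50 uM for actives from a 25 uM screen.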
Chain of human Ephrin type-A Receptor 1 (EphA1), EPHA1 (gene 2041) (P21709 whole entry, looked up): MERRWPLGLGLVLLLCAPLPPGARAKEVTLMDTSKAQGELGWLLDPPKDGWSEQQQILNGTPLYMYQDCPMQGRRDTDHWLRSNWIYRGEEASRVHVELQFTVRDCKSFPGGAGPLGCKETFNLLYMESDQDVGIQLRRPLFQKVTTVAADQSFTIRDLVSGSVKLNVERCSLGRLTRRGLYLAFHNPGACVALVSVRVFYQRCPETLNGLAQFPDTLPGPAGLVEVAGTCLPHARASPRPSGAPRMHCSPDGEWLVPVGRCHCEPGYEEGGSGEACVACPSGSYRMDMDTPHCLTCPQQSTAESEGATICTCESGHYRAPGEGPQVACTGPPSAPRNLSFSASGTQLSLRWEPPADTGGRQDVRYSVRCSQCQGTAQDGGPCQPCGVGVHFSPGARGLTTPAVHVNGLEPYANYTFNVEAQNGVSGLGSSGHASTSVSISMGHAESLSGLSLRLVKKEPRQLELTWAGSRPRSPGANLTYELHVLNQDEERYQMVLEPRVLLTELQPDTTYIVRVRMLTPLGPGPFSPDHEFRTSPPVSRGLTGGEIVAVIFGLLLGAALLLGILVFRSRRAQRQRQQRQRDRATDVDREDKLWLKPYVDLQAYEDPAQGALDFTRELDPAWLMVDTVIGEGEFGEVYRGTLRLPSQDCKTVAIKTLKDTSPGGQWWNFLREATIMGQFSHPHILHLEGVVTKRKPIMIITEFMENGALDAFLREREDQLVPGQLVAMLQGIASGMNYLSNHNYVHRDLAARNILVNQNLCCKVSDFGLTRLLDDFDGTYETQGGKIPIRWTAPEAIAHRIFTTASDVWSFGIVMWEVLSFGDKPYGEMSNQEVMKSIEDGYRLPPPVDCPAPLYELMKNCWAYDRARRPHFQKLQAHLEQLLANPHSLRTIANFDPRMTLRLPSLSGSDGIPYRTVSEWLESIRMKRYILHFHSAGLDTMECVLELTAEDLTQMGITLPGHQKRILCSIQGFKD

Assay [5] has as its target human Ephrin type-B Receptor 2 (EphB2), EPHB2 (gene 2048) (UniProt P29323). In words: NVS_ENZ_hEphB2: NovaScreen (NVS) Enzymatic Assay for human Ephrin type-B Receptor 2 (EphB2) (AID 2283156). Put shortly: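 Compounds were first tested in duplicate at 25 uM, with hits rerun singly in concentration series up to 50 uM. Enzyme activity on fluorescent substrate was read at 1 h by mobility-shift separation, scored as signal loss relative to DMSO.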

Inconclusive results are not listed. Some structures have more than one record in an assay (separate samples or runs), and their calls can disagree. Calls of active or inactive are those of the source. Rule for the calls: active = hit-call score of the fitted dose curve at least 0.9, where 1 is the maximum; inconclusive = response in the unintended direction; inactive = score below 0.9.

Broadly, the AC50 is the concentration giving half of the maximal activity seen.

Chain of human Ephrin type-A Receptor 2 (EphA2), EPHA2 (gene 1969) (P29317 whole entry, looked up): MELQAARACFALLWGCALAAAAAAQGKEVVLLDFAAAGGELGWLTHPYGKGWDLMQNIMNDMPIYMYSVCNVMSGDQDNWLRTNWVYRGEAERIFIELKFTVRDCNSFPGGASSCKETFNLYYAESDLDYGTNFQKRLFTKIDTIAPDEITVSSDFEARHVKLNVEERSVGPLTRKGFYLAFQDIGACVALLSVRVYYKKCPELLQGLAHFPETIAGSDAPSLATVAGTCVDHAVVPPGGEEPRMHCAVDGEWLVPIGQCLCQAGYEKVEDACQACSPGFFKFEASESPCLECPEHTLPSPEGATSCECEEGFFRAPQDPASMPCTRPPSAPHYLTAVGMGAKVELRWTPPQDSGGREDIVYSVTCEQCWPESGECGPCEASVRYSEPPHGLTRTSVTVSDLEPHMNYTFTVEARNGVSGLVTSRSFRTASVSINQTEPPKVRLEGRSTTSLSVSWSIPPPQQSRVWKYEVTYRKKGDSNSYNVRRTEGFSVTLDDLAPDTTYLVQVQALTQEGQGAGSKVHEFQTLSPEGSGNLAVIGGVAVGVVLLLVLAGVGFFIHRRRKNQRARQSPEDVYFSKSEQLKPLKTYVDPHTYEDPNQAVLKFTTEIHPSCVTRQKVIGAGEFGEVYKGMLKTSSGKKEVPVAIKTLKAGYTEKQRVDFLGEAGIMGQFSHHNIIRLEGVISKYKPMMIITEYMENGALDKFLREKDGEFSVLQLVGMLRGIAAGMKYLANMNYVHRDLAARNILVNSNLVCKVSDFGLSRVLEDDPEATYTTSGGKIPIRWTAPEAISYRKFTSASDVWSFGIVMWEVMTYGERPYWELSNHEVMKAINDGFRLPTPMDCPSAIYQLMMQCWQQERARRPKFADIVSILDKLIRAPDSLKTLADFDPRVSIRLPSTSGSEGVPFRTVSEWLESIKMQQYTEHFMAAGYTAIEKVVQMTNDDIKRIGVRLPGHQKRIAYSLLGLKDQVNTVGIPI
Chain of human Casein Kinase 1-delta (CK1D), CSNK1D (gene 1453) (P48730 whole entry, looked up): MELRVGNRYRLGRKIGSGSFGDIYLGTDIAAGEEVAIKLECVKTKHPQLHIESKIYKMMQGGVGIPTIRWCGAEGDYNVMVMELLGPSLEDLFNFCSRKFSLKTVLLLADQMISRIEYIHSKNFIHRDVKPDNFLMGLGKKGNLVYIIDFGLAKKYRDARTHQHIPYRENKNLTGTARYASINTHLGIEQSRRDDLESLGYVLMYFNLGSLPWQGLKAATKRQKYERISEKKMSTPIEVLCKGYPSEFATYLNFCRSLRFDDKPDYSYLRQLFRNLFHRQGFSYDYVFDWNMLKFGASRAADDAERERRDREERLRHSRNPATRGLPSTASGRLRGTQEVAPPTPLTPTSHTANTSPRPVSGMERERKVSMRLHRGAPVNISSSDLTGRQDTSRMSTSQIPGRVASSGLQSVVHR
Chain of human Colony Stimulating Factor 1 Receptor (CSF1R), CSF1R (gene 1436) (P07333 whole entry, looked up): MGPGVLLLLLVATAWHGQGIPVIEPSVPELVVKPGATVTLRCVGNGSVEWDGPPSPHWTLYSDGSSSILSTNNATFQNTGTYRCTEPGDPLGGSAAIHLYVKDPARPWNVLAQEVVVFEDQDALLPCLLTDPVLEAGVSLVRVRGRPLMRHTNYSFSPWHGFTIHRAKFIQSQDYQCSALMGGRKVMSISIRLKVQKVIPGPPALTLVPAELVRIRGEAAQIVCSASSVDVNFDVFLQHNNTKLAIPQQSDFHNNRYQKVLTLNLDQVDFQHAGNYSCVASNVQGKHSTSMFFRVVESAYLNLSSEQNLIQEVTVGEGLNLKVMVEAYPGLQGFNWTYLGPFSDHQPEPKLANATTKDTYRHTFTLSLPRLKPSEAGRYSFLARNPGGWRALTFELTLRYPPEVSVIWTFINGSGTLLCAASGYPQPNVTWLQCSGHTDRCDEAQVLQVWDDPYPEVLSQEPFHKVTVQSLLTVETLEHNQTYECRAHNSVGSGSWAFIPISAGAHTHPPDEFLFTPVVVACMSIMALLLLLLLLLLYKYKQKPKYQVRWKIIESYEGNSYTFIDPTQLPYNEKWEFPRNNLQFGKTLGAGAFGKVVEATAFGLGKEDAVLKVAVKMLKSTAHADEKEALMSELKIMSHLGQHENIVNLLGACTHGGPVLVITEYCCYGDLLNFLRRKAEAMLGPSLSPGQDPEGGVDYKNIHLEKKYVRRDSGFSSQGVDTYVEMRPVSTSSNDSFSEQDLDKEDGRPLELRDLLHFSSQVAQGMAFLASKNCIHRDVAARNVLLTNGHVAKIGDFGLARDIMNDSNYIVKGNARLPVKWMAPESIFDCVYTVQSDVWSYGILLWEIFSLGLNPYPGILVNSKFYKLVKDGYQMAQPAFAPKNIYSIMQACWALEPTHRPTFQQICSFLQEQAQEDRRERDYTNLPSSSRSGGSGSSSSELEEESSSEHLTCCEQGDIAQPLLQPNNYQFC
Chain of human Ephrin type-B Receptor 2 (EphB2), EPHB2 (gene 2048) (P29323 whole entry, looked up): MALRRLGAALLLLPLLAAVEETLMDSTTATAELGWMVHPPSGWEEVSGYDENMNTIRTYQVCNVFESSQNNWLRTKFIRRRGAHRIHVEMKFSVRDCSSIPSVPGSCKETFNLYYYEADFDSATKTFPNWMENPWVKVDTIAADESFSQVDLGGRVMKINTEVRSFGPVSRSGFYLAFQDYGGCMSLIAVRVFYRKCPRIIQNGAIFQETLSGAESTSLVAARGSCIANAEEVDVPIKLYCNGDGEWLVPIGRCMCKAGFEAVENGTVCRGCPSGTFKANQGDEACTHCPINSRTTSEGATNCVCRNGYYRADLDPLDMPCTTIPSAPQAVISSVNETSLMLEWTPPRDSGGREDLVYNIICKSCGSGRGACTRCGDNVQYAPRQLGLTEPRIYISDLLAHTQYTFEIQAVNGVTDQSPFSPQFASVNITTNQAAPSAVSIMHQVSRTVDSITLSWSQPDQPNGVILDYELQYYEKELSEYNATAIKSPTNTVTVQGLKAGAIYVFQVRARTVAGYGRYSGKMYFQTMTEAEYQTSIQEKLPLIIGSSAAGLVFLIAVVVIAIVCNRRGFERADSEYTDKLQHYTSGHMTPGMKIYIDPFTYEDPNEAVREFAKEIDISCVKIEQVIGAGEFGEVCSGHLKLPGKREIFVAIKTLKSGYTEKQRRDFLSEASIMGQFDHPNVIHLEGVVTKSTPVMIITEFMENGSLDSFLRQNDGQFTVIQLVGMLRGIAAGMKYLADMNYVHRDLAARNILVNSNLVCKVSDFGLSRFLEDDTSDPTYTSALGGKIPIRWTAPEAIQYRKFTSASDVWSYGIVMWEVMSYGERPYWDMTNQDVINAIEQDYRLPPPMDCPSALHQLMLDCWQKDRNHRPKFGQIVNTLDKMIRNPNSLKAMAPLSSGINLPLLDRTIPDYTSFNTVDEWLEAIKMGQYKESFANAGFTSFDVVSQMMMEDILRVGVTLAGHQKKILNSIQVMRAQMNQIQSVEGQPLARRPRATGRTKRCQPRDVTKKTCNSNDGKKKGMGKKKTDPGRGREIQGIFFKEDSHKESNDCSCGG

Regarding `CCC(=O)Nc1ccc(Cl)c(Cl)c1`, the AC50 in assay [1] is 23.6 µM (active). On to `Nc1nc(N)nc(NC2CC2)n1`, for which the AC50 in assay [1] is 16.3 µM (active). With `CN(C)[C@@H]1C(=O)C(C(N)=O)=C(O)[C@@]2(O)C(=O)C3=C(O)c4c(O)cccc4[C@@](C)(O)[C@H]3[C@H](O)[C@@H]12`, the AC50 in assay [2] is 12.5 µM (active); in assay [3], 7.61 µM (active). In addition, the molecule was called inactive in assay [3] and in assay [4]. In the case of `CCCOc1nn(C(=O)NS(=O)(=O)c2ccccc2C(=O)OC)c(=O)n1C`, the outcome in assay [2] was inactive. Consider `O=C(O)c1cc(Oc2ccc(C(F)(F)F)cc2Cl)ccc1[N+](=O)[O-]`, for which the outcome in assay [3] and in assay [4] was inactive. As for `CNc1cnn(-c2cccc(C(F)(F)F)c2)c(=O)c1Cl`, the molecule was classed as inactive in assay [5].
